Rab2A wt mod = changes GTP binding to wildtype dog Rab2A, up or down; 0.19% of 190,000 active; GST-Rab2 wt beads, Bodipy-GTP binding, flow cytometry; P61105; GTP binding activity, % at 10 µM; AID 760;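 active means GTP binding activity at least 20 points away from 100%, either lowered or raised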
Cdc42 wt GTP = human Cdc42 wildtype GTP binding change, either direction; P60953; GST-Cdc42 beads, Bodipy-GTP binding, flow cytometry; actives lie on both sides; percent activity (GTP binding), % at 10 µM; 0.2% of 190,000 active; AID 761;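 active means percent activity GTP binding at least 20 points away from the 100% baseline, either down as inhibitor or up as activator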;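 further: median bead fluorescence of bound Bodipy-FL-GTP at 100 nM; below 100% means less GTP binding so inhibitor and above means activator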
Target sequence (P60953 whole entry, looked up): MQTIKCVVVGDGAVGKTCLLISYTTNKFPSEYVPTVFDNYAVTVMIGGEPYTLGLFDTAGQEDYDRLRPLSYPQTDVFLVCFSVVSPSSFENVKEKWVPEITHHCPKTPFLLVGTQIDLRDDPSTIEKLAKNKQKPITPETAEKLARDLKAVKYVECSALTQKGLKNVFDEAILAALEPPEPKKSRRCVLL
HRas wt GTP bind = human HRas wildtype GTP binding, change in either direction; P01112; GST-Ras wt beads, Bodipy-FL-GTP binding, flow cytometry; actives lie on both sides; GTP binding activity, % at 10 µM; 0.14% of 190,000 active; AID 759;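 active means GTP binding activity at least 20% away from the 100% baseline, either lowered as inhibitor or raised as activator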
Target sequence (P01112 whole entry, looked up): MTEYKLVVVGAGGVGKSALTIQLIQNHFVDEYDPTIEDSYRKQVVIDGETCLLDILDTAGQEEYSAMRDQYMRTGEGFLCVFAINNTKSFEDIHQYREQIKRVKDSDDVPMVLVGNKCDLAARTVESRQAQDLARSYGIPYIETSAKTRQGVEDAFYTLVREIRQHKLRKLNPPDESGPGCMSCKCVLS
Rac1 wt GTP bind = modulators of human Rac1 wildtype GTP binding. AID 757. GST-Rac1 beads, fluorescent GTP binding, flow cytometry; actives lie on both sides; 0 = cold GTP competed, 100 = untreated. GTP binding activity (% of control), % at 10 µM. 0.27% of 190,000 active;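 active means GTP binding activity at least 20 points away from the 100% control level, either lower or higher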
Rac1 mut GTP = modulators of GTP binding to human Rac1 activated mutant | GST-Rac1 activated beads, fluorescent GTP binding, flow cytometry; actives lie on both sides; 100% means binding = to untreated wells | percent activity (GTP binding), % at 10 µM | 0.11% of 190,000 active | AID 764;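 active means GTP binding at least 20 percentage points away from the 100% baseline, in either direction, so actives lie on both sides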
Rab7 wt modul = modulators of GTP binding to dog Rab7 wildtype GTPase; GTP binding activity (percent of control), % at 10 µM; 0.055% of 190,000 active; GST-Rab7 beads, fluorescent GTP binding, flow cytometry; actives lie on both sides; untreated = 100%, excess cold GTP = 0%;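 active means fluorescent GTP binding to Rab7 beads changed by at least 20 points from the 100% baseline, either direction, mostly lower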;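 further: median green fluorescence of bound Bodipy-FL-GTP per Rab7 bead population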
A number is an active result; 0 = inactive; - = no result shown; [ ] = another dose, or the depositor's remark. This is a sample that favours compounds with a hit; in the whole collection about 0.4% have one here.

SMILES	Rab2A wt mod	Cdc42 wt GTP	HRas wt GTP bind	Rac1 wt GTP bind	Rac1 mut GTP	Rab7 wt modul
CC(=O)c1ccc(NC(=O)C(C)Nc2ccc(Cl)cc2)cc1 (configuration not stated)	0	0	0	0	0	0
CC(C)c1ccccc1NC(=O)COC(=O)c1ccc(Cl)c(S(=O)(=O)N2CCCCCC2)c1	0	0	0	0	0	0
Cc1nc2nc(SCC(=O)O)nn2c(C)c1Cc1c(F)cccc1Cl	73	72	78	78	70	0
O=[N+]([O-])c1ccccc1/C=C/C=N/Nc1ccc(S(=O)(=O)Nc2ccc(Cl)cc2)cc1[N+](=O)[O-]	0	0	0	0	0	0
CCCCn1c(O)c(/C=C/C=C/C=Nc2ccccc2)sc1=S	0	0	0	0	78	0
COc1cc(CCNc2ccc3nnc(-c4ccccc4)n3n2)cc(OC)c1OC	74.0	73.0	71.0	73.0	0	0
COc1cc2c(C)nc3c(c(C)nn3-c3ccccc3)c2cc1OC	0	0	0	72	0	0
O=[N+]([O-])c1cc(Cc2ccccc2)cc(C=Nc2ccc(N3CCOCC3)cc2)c1O	64	78	77	75	62	71
COc1ccc(-c2nnc3sc(-c4ccco4)nn23)cc1OC	0	0	0	0	0	0
CCOC(=O)Cn1c(=O)c2c(nc(N3CCCCC3)n2C)n(C)c1=O	0	123[activator]	0	142[activator]	0	0
CC(C)Oc1ccc(/C=N/NC(=O)c2ccc(N(Cc3ccccc3)S(C)(=O)=O)cc2)cc1	74	0	0	74	0	0
CCc1ccc2c(c1)/C(=N/OC)C(=O)N2	0	0	0	0	0	0
CCOC(=O)N1CCN(C(=O)CCc2ccc(S(=O)(=O)NCCc3ccccc3)cc2)CC1	32	33	37	29	32	20
COc1cc(/C=N/Nc2ccc(S(N)(=O)=O)cc2)cc(OC)c1OC	0	0	0	79	0	0
CSc1nc2ccc(NC(=O)C3CC(=O)N(Cc4ccco4)C3)cc2s1 (configuration not stated)	0	75	0	0	0	0
Cc1ccc(Oc2ncccc2C(=O)NC2CCSC2=O)cc1 (configuration not stated)	0	0	0	0	0	0
Cc1c(NC(=S)NC(NC(=O)C(C)C)C(Cl)(Cl)Cl)c(=O)n(-c2ccccc2)n1C (configuration not stated)	0	0	0	0	0	0
CC(C)CNS(=O)(=O)c1ccc(CCC(=O)Nc2ccc3c(c2)OCO3)cc1	0	0	0	0	0	0
COc1cc(S(=O)(=O)N2CCN(C(=O)c3ccccc3)CC2)c(OC)cc1Br	0	0	0	0	0	0
O=C(NNC(=S)NCc1ccc(Cl)cc1)c1ccc(Br)o1	77	78	0	0	0	0
CCOC(=O)/C(N=Nc1ccc(F)cc1)=C(/O)c1ccc([N+](=O)[O-])cc1	0	0	0	0	0	0
COc1ccc(-c2nn3c(-c4ccco4)nnc3s2)cc1OC	71	68	68	70	0	0
Cc1nc2nc(SCC(=O)O)nn2c(C)c1Cc1ccccc1Cl	78	0	0	0	0	0
COc1ccc(N=C2NC(=O)/C(=C/c3ccc(O)c(OC)c3)S2)cc1	0	0	0	0	0	0
CCOC(=O)C1CCN(C(=O)c2cc3ccccc3oc2=O)CC1	0	0	0	0	0	0
SMILES	Rab2A wt mod	Cdc42 wt GTP	HRas wt GTP bind	Rac1 wt GTP bind	Rac1 mut GTP	Rab7 wt modul
Fc1ccc(/C=C2\CCCC3=C2Nc2ncnn2C3c2ccc(F)cc2)cc1 (configuration not stated)	0	0	0	0	0	0
CN(/N=C/C=C/c1ccccc1)C1=NS(=O)(=O)c2ccccc21	72	74	68	65	0	0
O=C(O)c1ccc(CNCc2ccc(F)cc2)cc1	0	79	0	0	0	0
CC(c1ccccc1F)n1cc(C(=O)NCCc2ccco2)nn1 (configuration not stated)	0	0	0	0	0	0
Cc1ccc(NC(=S)NNC(=O)c2cn(C)nc2C)cc1	0	0	0	134.0[activator]	0	0
COC(=O)C1=C(C)N(CCc2c[nH]c3ccc(OC)cc23)C(=O)C1	0	0	0	0	0	0
COc1coc(C(O)C[N+](=O)[O-])cc1=O (configuration not stated)	0	0	0	0	0	0
COc1ccccc1Oc1ccccc1C(=O)O	0	122[activator]	0	130[activator]	0	0
COc1ccccc1NC(=O)c1c(Nc2ccccc2F)sc(C(=O)Nc2cccc(Cl)c2)c1N	0	0	0	0	0	0
CN(C)S(=O)(=O)c1ccc(C(=O)NNc2nc(-c3ccccc3)c3cc(Br)ccc3n2)cc1	0	0	0	78.0	0	0
Oc1ccc(/C=N/Nc2nc(-c3ccc(Cl)cc3)cc(C(F)(F)F)n2)cc1	0	0	0	0	0	0
Cn1nnnc1SCc1ccc(C(=O)Nc2nccs2)cc1	72	75	73	71	0	0
Cc1ccc(C)n1N1C(=O)/C(=C\c2ccc(Cl)cc2)SC1=S	0	0	0	0	0	0
CCc1ccc(NC(=O)c2cc3c(C)nc4ccccc4c3o2)cc1	0	0	0	75	0	0
Cc1sc2nc(-c3ccccc3)oc(=O)c2c1C	0	0	0	0	0	0
COc1ccc(/C=N/NC(=O)c2ccncc2)cc1Cn1nc([N+](=O)[O-])c(Br)c1C	68	65	74	76	0	0
CCCCN(C)CCNC(=O)c1ccc(Cn2c(=S)[nH]c3ccc(Br)cc3c2=O)cc1	0	0	0	0	0	0
O=c1[nH]c(N/N=C\c2ccc(F)cc2)nc2ccccc12	0	0	0	0	0	0
OCCC1CN(Cc2cn[nH]c2C2CCCCC2)CCN1C1CCCC1 (configuration not stated)	0	0	0	0	0	0
O=C(O)c1cccc(-n2cccc2/C=C2/NC(=O)N(c3ccc(Cl)cc3)C2=O)c1	75	72	0	67	76	0
CCOc1cc(C2c3c(-c4ccccc4)n[nH]c3C(=O)N2c2ccc(C(=O)O)cc2)ccc1O (configuration not stated)	79	79	0	59	74	0
Cc1nc2nc(SCC(=O)NCc3ccco3)nn2c(C)c1Cc1c(F)cccc1Cl	0	0	0	0	0	0
CC(=O)Nc1ccc(NC(=O)c2ccc(C)c(S(=O)(=O)Nc3cccc(C)c3)c2)cc1	0	0	0	0	0	0
CC1=NC(=O)C(N=Nc2ccccc2)N1c1ccccc1 (configuration not stated)	0	0	0	0	0	0
CCCc1cc(NCc2ccccn2)n2c(nc3ccccc32)c1C#N	0	0	0	75	0	0
CCSc1nc(-c2cccs2)nc2ccccc12	0	0	0	0	0	0

Bioassay records (PubChem)
